Assay [1] has as its target Methanococcus maripaludis chaperonin (MmCpn) (UniProt Q6LX38). In words: High-Throughput Screening for Modulators of Cytosolic Chaperonin Activity: MmCpn Primary Screen (AID 488978).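 Also: 50 nM MmCpn enzyme hydrolysing 30 µM ATP at 37 °C; 0% is about no effect.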 The gist of the method:
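ADP formation read by HTRF Transcreener, 665/590 nm emission after 320 nm excitation. Enzyme: archaeal chaperonin at 50 nM final; substrate ATP 30 uM final; 10 min, 37C, after 5 min compound preincubation at RT.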

The target in assay [2] is Transient receptor potential cation channel subfamily V member 1 (Homo sapiens) (UniProt Q8NER1). As to the kind of experiment: HTS Assay for Compounds that Act as Enhancers of the Vanilloid Receptor 1 (AID 488979). Also: 0% is about no effect. Put shortly: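 TRPV1 cells loaded with Fluo-8 calcium dye; compound added and Ca2+ signal (ex 480/em 520 nm) followed 3 min, then capsaicin at EC20 added and read 2 more min to detect enhancement.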

In assay [3] the target is Thyrotropin receptor (Homo sapiens) (UniProt P16473). In words: qHTS Assay for Antagonists of the Thyroid Stimulating Hormone Receptor (AID 488980). Also: series mostly up to about 58 µM; 0% is about no effect. The gist of the method: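 TSHR-HEK293 cells; 70 uM RO 20-1724 PDE inhibitor; compound + EC80 TSH (4 nM final); anti-cAMP cryptate antibody/cAMP-d2 in lysis buffer, 30 min RT; HTRF 665/620 nm read.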
Assay [4] addresses D(1A) dopamine receptor (Homo sapiens) (UniProt P21728). In words: HTS Assay for Allosteric Agonists of the Human D1 Dopamine Receptor: Primary Screen for Potentiators (AID 488982). Also: 0% is about no effect. The gist of the method:
(§1)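 Tetracycline-induced HEK293 Trex D1 cells with forced coupling to calcium, loaded with no-wash calcium dye; kinetic fluorescence read 180 s after compound addition for agonism, then a further 180 s after an EC20 dopamine challenge for potentiation.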

Assay [5] can be described thus: Validation screen for small molecules that induce genotoxicity in human embryonic kidney (HEK293T) cells expressing luciferase-tagged ELG1 (AID 493106). Also: 0% is about no effect. Put shortly:
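ELG1-luciferase reporter readout (ONE-Glo, 30 min, room temperature) after 16 hr compound treatment at 37 °C of HEK293T cells at 2,000 per well. Rising luminescence flags genotoxic stress.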

Assay [6] concerns the target Thyrotropin-releasing hormone receptor (Homo sapiens) (UniProt P34981). As to the kind of experiment: qHTS for Small Molecule Agonists and Allosteric Enhancers of Human TRH Receptor: Validation Screen for Agonists (AID 493127;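 active = calcium activation more than 3 SD above the typical response in the agonist read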;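 also: intracellular calcium rise by fluo-8 fluorescence before TRH EC20 addition; 0% is about no effect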). The following applies: TRH receptor agonist cell assay; at 2 µM; stronger effect = higher value. Put shortly: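 Compound-evoked intracellular calcium release in fluo-8-loaded TRHR cells, read kinetically on FDSS (Ex 480/Em 530, 1 s/cycle) after 23 nL pintool transfer. Agonist phase preceded 10 nM TRH EC20 addition.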
A general note: Quantitative high-throughput screening tests each substance at several concentrations.

Assay [7] is described as follows: qHTS for Inhibitors of Cell Surface uPA Generation: Validation Assay (AID 493164).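 Also: RAW 264.7 macrophage cells exposed to compound for 18 h; 0% is about no effect.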 The gist of the method:
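ATP-Lite luminescence read-out: ATP remains high when uPA activity-dependent LF translocation into the cytoplasm is blocked. RAW 264.7 cells, 18 h compound exposure at 37 C; 7-point titration, 2.45 nM to 38.3 uM final.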

Assay [8] addresses Galactokinase (Homo sapiens) (UniProt P51570). In words: qHTS Validation Assay for Inhibitors of Human Galactokinase (GALK) (AID 493189). Also: 0% is about no effect. Put shortly: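 Luminescence from leftover ATP (Kinase-Glo Plus, 10 min) served as read-out after a 1 h room-temperature reaction of 5 nM GALK, 100 uM galactose and 35 uM ATP at pH8.0.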
Assay [9] in a line: Validation screen for small molecules that induce DNA re-replication in SW480 colon adenocarcinoma cells (AID 504364). Also: 0% is about no effect. The gist of the method:
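Image-based DNA content read-out: Hoechst stain 40 min, total nuclear fluorescence intensity (ex 405 nm, em 500-530 nm) after 48 h compound exposure of 250 SW480 cells/well at 37 C, 5% CO2, versus DMSO vehicle.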

For assay [10], the target named is Peptidyl-prolyl cis-trans isomerase NIMA-interacting 1 (Homo sapiens) (UniProt Q13526). As to the kind of experiment: qHTS Validation Assay to Find Inhibitors of Pin1 (AID 504536; active = well fitted inhibition curve with a large enough effect in the polarisation, with a control signal flat, not every such curve was filed as active; the % refers to the polarisation;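 also: 0% = full Pin1 enzyme wells and -100% = no-enzyme wells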). Put shortly: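 Fluorescence polarization competition: compounds (titration) displace HiFluor-488-labeled Pin1-1b peptide from Pin1 (0.3 uM final) in pH 7.5 HEPES buffer with DTT, 10 min at room temperature; %Activity normalized to no-enzyme wells, curves fitted.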

Assay [11] has as its target phosphoglycerate mutase (Leishmania major) (UniProt Q4Q090). In words: qHTS Validation Assay to Find Inhibitors of Phosphoglycerate Mutase (AID 504548). Also: series mostly up to about 58 µM; % is scaled to controls: 0 for no effect and ±100 for the full control effect. To be noted: Potency: inhibition qHTS. Put shortly: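 Lm PGAM 1.25nM final; 100 mM TEA pH 7.6, 5 mM MgCl2, 0.01% Tween-20; 45 min RT; Kinase-GloPlus, 10 min; end-point luminescence. Enzyme-free wells as negative controls.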

For assay [12], the target named is Ubiquitin carboxyl-terminal hydrolase 1 (Homo sapiens) (UniProt O94782). As to the kind of experiment: Inhibitors of USP1/UAF1: Pilot qHTS (AID 504865).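 Also: rhodamine fluorescence freed from ubiquitin-rhodamine substrate followed over time; top concentration of the series differs between compounds; % is scaled to controls: 0 for no effect and ±100 for the full control effect; nearly all actives have a fitted effect of over 35% in size.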 The gist of the method:
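1nM USP1/UAF1 + cpd, 15 min RT; start w/ Ub-Rho 150nM final; kinetic FL 480/540 nm, 6 reads q60 s. Buffer 50mM HEPES pH 7.8, 0.5mM EDTA, 1mM TCEP, 0.01% Tween-20, 0.1 mg/ml BSA.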

Assay [13] addresses ATPase family AAA domain-containing protein 5 (Homo sapiens) (UniProt Q96QE3). As to the kind of experiment: Validation screen for small molecules that inhibit ELG1-dependent DNA repair in human embryonic kidney (HEK293T) cells expressing luciferase-tagged ELG1 (AID 493107).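 Also: series mostly up to about 46 µM; % is scaled to controls: 0 for no effect and ±100 for the full control effect; inhibitors lower the ELG1-luciferase luminescence signal; nearly all actives have a fitted effect of over 70% in size.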 Put shortly:
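Luciferase read-out, ONE-Glo, 30 min at room temperature, follows 16 h co-exposure at 37 C of compound and the DNA-damaging agent 5-fluorouridine. Cells: HEK293T with ELG1-luciferase fusion, 2,000 per well, DMSO as vehicle.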

Assay [14] is described as follows: Nrf2 qHTS screen for inhibitors: Validation (AID 493153; active = well fitted inhibition curve with a large enough effect in the main read-out, with a control signal flat, not every such curve was filed as active). To be noted: Potency: luciferase luminescence; viability change: measured here: cytotoxicity max response. Put shortly: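 Concentration-response on A549 ARE_Fluc reporter cells exposed 18-24 h at 37 C, 5% CO2. Cytotoxicity read first by CellTiter-Fluor fluorescence (Ex 405/Em 525), then Nrf2 inhibition by BugLite luminescence after 15 min.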

Assay [15] has as its target Phosphoglycerate kinase, glycosomal (Trypanosoma brucei brucei) (UniProt P07378). In words: qHTS Validation Assay to Find Inhibitors of Phosphoglycerate Kinase (AID 504547).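 Also: control wells lack PGK and mark full inhibition.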 The gist of the method:
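Compounds are pinned into the substrate/PGK mixture, and GAPDH (100nM final) is added to start the reaction by producing 1,3-BPG. After 60 minutes at room temperature, Kinase-Glo Plus is added and luminescence is measured 10 minutes later.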

Assay [16] addresses D(1A) dopamine receptor (Homo sapiens) (UniProt P21728). As to the kind of experiment: HTS Assay for Allosteric Agonists of the Human D1 Dopamine Receptor: Primary Screen for Agonists (AID 488981). Also: potency is read from the fitted curve at half-maximal effect. As to activation: 0% is about no effect. The gist of the method: as §1
The target is the same in assay [17]. In words: HTS Assay for Allosteric Agonists of the Human D1 Dopamine Receptor: Primary Screen for Antagonists (AID 488983).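 Also: calcium flux response to an EC80 dopamine challenge measured with no-wash dye; % is scaled to controls: 0 for no effect and ±100 for the full control effect; nearly all actives have a fitted effect of over 65% in size.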 The gist of the method: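 Calcium-flux read-out in inducible HEK293 T-REx cells expressing D1, dye-loaded 30–90 min at room temperature. Kinetic reads: 180 s after compound (agonist phase), then 180 s after an EC80 dopamine challenge.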

The nature of assay [18]: qHTS for Inhibitors of ATXN expression: Validation of Cytotoxic Assay (AID 588349). Also: % is scaled to controls: 0 for no effect and ±100 for the full control effect. The gist of the method:
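Cytotoxicity counter-screen: ATP-based luminescent viability (CellTiter Glo) after 72 hr exposure of HEK293 cells to a compound titration at 37 degrees C.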

Results filed as inconclusive are left out. Active and inactive are the calls of the source. Unless noted, calls follow the shape of the dose curve; as a rule, active = well fitted curve in the direction sought with a large enough effect; inconclusive = small, poorly fitted or top-dose-only effect, or another doubt; inactive = no such curve, though single readings can be large; an effect the other way counts as inactive or inconclusive.

Sequence of Galactokinase (Homo sapiens) (P51570 whole entry, looked up): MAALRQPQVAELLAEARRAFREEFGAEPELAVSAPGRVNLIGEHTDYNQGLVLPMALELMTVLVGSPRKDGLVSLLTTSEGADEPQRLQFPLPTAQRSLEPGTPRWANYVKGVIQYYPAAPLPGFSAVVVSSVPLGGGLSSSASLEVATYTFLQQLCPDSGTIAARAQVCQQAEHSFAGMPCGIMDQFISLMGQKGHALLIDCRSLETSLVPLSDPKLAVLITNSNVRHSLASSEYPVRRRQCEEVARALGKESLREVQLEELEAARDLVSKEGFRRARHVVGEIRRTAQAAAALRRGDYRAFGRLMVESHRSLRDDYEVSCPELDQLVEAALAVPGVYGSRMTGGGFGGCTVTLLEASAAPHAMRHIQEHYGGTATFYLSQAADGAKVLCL
Sequence of Peptidyl-prolyl cis-trans isomerase NIMA-interacting 1 (Homo sapiens) (Q13526 whole entry, looked up): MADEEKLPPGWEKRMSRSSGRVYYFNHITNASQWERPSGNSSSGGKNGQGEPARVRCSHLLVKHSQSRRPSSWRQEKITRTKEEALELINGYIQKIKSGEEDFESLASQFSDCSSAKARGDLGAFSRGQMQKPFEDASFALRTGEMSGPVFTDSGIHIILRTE
Sequence of Thyrotropin-releasing hormone receptor (Homo sapiens) (P34981 whole entry, looked up): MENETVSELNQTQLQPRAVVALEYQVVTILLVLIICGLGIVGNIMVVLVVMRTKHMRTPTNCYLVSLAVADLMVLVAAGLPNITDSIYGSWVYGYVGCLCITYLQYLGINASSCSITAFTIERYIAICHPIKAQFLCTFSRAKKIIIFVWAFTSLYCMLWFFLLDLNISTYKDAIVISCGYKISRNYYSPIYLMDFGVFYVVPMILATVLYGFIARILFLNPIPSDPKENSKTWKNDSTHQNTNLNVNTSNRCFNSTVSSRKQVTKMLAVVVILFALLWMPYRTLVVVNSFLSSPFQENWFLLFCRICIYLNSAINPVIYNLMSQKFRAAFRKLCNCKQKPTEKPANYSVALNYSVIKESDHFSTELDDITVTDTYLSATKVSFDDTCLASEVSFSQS
Sequence of D(1A) dopamine receptor (Homo sapiens) (P21728 whole entry, looked up): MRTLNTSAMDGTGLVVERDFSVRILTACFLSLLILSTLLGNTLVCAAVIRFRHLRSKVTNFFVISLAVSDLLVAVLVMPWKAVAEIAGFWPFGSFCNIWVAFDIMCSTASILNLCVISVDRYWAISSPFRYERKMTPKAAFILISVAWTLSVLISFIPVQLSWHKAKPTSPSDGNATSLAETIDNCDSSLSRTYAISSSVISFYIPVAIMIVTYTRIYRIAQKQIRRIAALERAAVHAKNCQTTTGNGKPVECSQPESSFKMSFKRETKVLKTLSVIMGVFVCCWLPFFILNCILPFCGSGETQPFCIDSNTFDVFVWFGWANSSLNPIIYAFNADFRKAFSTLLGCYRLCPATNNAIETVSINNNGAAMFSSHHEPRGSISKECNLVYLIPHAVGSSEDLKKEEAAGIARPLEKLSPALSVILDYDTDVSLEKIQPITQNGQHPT
Sequence of Ubiquitin carboxyl-terminal hydrolase 1 (Homo sapiens) (O94782 whole entry, looked up): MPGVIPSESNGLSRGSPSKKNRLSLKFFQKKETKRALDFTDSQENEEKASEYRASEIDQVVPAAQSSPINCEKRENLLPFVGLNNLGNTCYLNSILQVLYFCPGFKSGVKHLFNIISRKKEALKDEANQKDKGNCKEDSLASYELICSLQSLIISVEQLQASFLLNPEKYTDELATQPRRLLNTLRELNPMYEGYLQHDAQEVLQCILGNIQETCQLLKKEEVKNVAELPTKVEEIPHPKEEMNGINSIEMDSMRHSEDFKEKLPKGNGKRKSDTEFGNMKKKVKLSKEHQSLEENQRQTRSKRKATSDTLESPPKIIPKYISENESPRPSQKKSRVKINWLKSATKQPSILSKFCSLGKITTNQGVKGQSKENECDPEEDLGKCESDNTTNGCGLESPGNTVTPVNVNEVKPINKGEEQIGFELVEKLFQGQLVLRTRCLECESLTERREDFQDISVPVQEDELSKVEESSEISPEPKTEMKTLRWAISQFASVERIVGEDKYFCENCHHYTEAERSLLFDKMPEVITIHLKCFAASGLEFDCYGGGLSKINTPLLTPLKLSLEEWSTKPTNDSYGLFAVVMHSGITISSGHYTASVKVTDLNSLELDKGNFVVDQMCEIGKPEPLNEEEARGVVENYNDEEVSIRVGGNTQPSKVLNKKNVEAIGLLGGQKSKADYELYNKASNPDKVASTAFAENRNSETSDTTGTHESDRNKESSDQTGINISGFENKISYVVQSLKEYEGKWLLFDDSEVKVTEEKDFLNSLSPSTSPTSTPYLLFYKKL
Sequence of Transient receptor potential cation channel subfamily V member 1 (Homo sapiens) (Q8NER1 whole entry, looked up): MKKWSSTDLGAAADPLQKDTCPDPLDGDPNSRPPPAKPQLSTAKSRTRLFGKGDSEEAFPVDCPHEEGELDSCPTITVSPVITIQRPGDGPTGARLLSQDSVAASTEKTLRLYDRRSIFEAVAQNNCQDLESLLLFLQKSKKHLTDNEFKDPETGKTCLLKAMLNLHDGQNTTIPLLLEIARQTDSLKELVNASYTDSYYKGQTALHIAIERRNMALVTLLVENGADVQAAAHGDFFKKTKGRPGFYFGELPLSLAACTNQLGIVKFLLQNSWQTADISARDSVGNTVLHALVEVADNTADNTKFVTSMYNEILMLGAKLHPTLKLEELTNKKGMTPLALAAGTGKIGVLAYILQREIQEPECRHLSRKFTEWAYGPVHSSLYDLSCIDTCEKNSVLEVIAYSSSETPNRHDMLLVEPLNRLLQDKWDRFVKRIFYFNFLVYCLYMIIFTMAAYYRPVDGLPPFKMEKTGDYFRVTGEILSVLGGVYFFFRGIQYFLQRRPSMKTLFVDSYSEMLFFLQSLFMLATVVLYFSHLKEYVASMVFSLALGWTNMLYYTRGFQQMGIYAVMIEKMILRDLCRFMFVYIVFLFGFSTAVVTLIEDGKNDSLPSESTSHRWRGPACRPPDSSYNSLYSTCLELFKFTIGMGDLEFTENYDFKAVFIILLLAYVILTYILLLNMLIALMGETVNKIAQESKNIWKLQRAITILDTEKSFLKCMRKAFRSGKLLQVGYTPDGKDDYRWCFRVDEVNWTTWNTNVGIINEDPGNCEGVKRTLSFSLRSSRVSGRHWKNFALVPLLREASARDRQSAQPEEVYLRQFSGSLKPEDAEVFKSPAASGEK
Sequence of Phosphoglycerate kinase, glycosomal (Trypanosoma brucei brucei) (P07378 whole entry, looked up): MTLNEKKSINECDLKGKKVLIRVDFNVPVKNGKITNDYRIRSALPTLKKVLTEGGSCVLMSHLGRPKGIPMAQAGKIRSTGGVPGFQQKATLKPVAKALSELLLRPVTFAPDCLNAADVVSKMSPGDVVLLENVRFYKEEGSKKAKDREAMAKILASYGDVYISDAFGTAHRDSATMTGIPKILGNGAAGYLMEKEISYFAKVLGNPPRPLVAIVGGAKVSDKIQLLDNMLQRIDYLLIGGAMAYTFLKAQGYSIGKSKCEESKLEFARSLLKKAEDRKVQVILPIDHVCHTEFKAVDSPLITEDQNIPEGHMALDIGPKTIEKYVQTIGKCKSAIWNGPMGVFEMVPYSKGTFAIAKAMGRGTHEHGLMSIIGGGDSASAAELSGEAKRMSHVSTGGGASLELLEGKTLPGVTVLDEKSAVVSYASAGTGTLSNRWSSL
Sequence of Methanococcus maripaludis chaperonin (MmCpn) (Q6LX38 1-543): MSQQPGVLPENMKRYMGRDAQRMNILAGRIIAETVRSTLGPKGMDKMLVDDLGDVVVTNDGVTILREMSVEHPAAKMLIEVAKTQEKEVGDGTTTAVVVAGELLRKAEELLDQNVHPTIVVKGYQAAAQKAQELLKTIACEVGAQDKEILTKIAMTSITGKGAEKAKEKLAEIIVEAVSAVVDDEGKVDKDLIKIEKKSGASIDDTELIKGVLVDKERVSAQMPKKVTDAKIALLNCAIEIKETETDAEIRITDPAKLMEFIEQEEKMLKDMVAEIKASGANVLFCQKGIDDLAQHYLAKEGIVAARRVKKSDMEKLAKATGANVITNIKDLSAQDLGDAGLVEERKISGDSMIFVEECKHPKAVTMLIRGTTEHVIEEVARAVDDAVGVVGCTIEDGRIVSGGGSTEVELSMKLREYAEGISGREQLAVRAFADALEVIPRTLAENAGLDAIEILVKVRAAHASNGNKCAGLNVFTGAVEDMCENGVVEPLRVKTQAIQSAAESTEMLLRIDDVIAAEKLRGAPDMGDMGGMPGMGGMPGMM
Sequence of phosphoglycerate mutase (Leishmania major) (Q4Q090 1-553): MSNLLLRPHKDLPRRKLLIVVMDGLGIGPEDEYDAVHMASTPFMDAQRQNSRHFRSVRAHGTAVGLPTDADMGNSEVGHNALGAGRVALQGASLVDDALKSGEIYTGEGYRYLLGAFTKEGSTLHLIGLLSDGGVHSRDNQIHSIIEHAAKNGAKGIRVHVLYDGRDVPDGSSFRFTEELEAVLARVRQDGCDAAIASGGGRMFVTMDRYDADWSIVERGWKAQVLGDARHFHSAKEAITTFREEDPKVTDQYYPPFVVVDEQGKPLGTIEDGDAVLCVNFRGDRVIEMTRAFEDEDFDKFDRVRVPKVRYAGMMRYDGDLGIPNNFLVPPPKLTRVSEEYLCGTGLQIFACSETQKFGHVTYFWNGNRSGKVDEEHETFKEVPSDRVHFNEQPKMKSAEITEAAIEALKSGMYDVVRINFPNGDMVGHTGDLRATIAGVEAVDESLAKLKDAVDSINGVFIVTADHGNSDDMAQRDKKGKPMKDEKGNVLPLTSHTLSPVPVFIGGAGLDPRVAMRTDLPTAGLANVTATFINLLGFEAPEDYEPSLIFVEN

Take `Oc1ccccc1O`: the compound was classed as inactive in [1], in assay [2], in assay [3] and in [7]. In addition, the Potency entry in [4], in assay [5], in assay [8], in [9], in assay [10] and in [11] was “inactive” throughout. The Potency result in [12] was “inactive”. In addition, the activation in assay [6] was 0.375% (inactive).

Consider `CN1CCc2cc(O)c(O)cc2C(c2ccccc2)C1` (stereo not drawn), for which the call in assay [1], in assay [2], in assay [3] and in assay [7] was inactive. Besides, the Potency entry in assay [4], in assay [5], in assay [13], in [14], in assay [8] and in [9] was “inactive” throughout. Also, the Potency entry in assay [15], in [11] and in assay [12] was “inactive” throughout. Also, the activation in [6] was -0.188% (inactive). The viability change in assay [14] is -7.53%.

Turning to `O=S(=O)(c1cccc2c(I)cccc12)N1CCCNCC1`, the compound was called inactive in [1], in assay [3] and in assay [7]. The Potency in assay [16] is 14.1 µM (active). The Potency result in assay [4], in assay [5], in assay [14], in assay [8], in [9] and in assay [10] was “inactive” in each case. For the same compound, the Potency entry in assay [15], in [11] and in assay [12] was “inactive” throughout. Besides, in assay [6], the activation was 2.06% (inactive). For the same compound, the viability change in assay [14] turned out to be 12.3%.

Consider `CC(C)Cc1ccc([C@H](C)C(=O)O)cc1`, for which the outcome in assay [1], in assay [3] and in assay [7] was inactive. Also, the Potency result in assay [16], in assay [4], in assay [17], in assay [5], in assay [13] and in assay [14] was “inactive” in each case. In addition, the Potency entry in assay [9], in assay [15], in assay [12] and in assay [18] was “inactive” throughout. In [6], the activation was 0.688% (inactive). Moreover, the viability change in [14] was found to be 6.18%.

`CN(C)CCC(c1ccc(Cl)cc1)c1ccccn1` (stereo not drawn): the call in assay [1], in assay [2], in assay [3] and in assay [7] was inactive. Also, the Potency entry in [4], in [5], in [13], in assay [14], in assay [8] and in assay [9] was “inactive” throughout. In addition, the Potency entry in assay [10], in assay [15], in assay [11] and in [12] was “inactive” throughout. Also, in assay [6], the activation is 1.12% (inactive). Besides, the viability change in assay [14] was 7.36%.

In the case of `NCCNC(=O)c1ncsc1-c1cccc(F)c1`, the compound was classed as inactive in assay [1], in assay [2], in assay [3] and in [7]. Besides, the Potency entry in [4], in assay [17], in assay [5], in assay [14], in assay [8] and in [9] was “inactive” each time. Further, the Potency entry in assay [10], in assay [15], in [11], in assay [12] and in [18] was “inactive” throughout. Also, the activation in assay [6] is -2.38% (inactive). Further, the viability change in assay [14] came to 1.7%.

With `Cn1c(=O)c2[nH]c(-c3ccccc3)nc2n(C)c1=O`, the outcome in [1], in assay [2], in assay [3] and in assay [7] was inactive. Further, the Potency entry in [4], in [5], in assay [8], in assay [9], in assay [10] and in [15] was “inactive” each time. Also, the Potency result in assay [12] and in assay [18] was “inactive” in each case. In assay [6], the activation is 0.875% (inactive).

Values taken from PubChem BioAssay (NCATS).
